Source: PubChem BioAssay AID540303 (National Center for Advancing Translational Sciences (NCATS), 2011)
Hit rate of the full screen: of about 330,000 compounds, about 1,000 (0.3%) were called active. Roughly 3% stayed inconclusive and do not appear here. Calls come from the whole dose curve; as a rule, active = well fitted inhibition curve with a large enough effect; inconclusive = small, poorly fitted or top-dose-only effect; inactive = no such curve, though single readings can be large or run the other way; tested in mouse RAW 264.7 cells. This excerpt belongs to a sample that is enriched for actives.

Test: qHTS for Inhibitors of Cell Surface uPA Generation; note: nearly all actives have a fitted effect of over 55% in size
Settings: cell surface uPA generation assay; series mostly up to 38.3 µM; activity change, negative = inhibition: at the top concentration
From the text: The overall objective of this project is to perform a quantitative high throughput screen (qHTS) to identify novel compounds that inhibit the generation of cell surface urokinase activity. The urokinase plasminogen activator (uPA) is one of the two primary endogenous systems that mediate plasminogen activation into plasmin. Members of this system, including uPA and its receptor (uPAR), are overexpressed in several malignant tumors. This system plays a major role in adhesion, migration, invasion and metastasis of cancer cells. Small molecule inhibitors of the uPA system will serve as probes to understand the molecular mechanisms of the uPA cascade and better understanding the microenvironmental circumstances that facilitate the activation of plasminogen by uPA, and finally may provide novel candidate agents for anticancer drug therapy.
[…] […] Upon inhibition of the uPA activation cascade, the subsequent cell surface uPA activity-dependent translocation of LF into the cytoplasm is inhibited. ATP-Lite is used to measure intracellular ATP concentrations, which remain increased if LF entry into the cytoplasm is inhibited. This validation assay was performed using a small set of validation compounds.
NIH Chemical Genomics Center [NCGC]
NIH Molecular Libraries Probe Centers Network [MLPCN]
Assay Submitter (PI): Thomas Bugge, National Institute of Dental and Craniofacial Research, NIH
Cultured RAW 264.7 were dispensed into 1536-well clear bottom, white walled tissue culture plates at a density of 4000 cells/well and were incubated overnight (12-16 h) at 37 C in a 5% CO2 incubator. Serially diluted compounds in 23 nl DMSO were added to cells. […] Compound and reagent-treated plates were incubated for 24 h at 37 C in a 5% CO2 incubator. Perkin Elmer ATPlitetrade mark 1 step (3 ul) was then added to each well. Luminescence was detected using a Perkin Elmer ViewLuxtrade mark plate reader.
1.Dispensing RAW 264.7 cells into 1536-well, white walled tissue culture plates at a density of 4000 cells/well (4 uL).
2.Incubation at 37 C in a 5% CO2 incubator overnight.
3.Serially diluting compounds (1:5 serial dilution; 0.0024 uM to […] final concentration) in 23 nl DMSO.
5.Incubating the compound and reagent-treated plates for 24 hours at 37 C in a 5% CO2 incubator.
6.Adding ATP-Lite (3 ul).
7.Reading plates by ViewLux with an exposure length of 5 seconds.
% is set by controls: 0 for no effect and ±100 for the full control effect; potency is the fitted concentration of half-maximal effect.

| SMILES | activity change, negative = inhibition | Potency |
| --- | --- | --- |
| CSCCC(NC(=O)COc1ccccc1)C(=O)N1CCN(c2cccc(C(F)(F)F)c2)CC1 (stereo unspecified) | -9.29% (inactive) |  |
| CCc1ccc(C(=O)C(C)OC(=O)CN2C(=O)NC3(CCCC3)C2=O)cc1 (stereo unspecified) | -1.56% (inactive) |  |
| Cc1csc(NC(=O)c2ccc(C)s2)n1 | -4.48% (inactive) |  |
| O=C(Nc1ccccc1)Oc1cccc2cccnc12 | -8.43% (inactive) |  |
| CC(CNC(=O)Cn1cnc2c(OCc3ccccc3)ncnc21)c1ccccc1 (stereo unspecified) | 6.59% (inactive) |  |
| COc1ccc(-c2cc3ncccc3cn2)cc1 |  | 10 µM (active) |
| O=C(NCCCn1ccnc1)c1cc(Br)c(Br)s1 | 5.42% (inactive) |  |
| Oc1ccc(Br)cc1/C=N/Nc1ccccn1 |  | 2.82 µM (active) |
| CCOc1ccccc1N1CCN(C(=O)c2ccc3[nH]c(C)c(C)c3c2)CC1 |  | 2.51 µM (active) |
| Cc1oc2c(c1C(=O)N1CCOCC1)C(=O)c1ccccc1C2=O |  | 2.51 µM (active) |
| O=C(Nc1ccc(S(=O)(=O)Nc2nccs2)cc1)c1cc(-c2ccncc2)nc2ccccc12 | 1.2% (inactive) |  |
| CC(C)[C@@H](C(=O)OCC(=O)c1ccc2c(c1)NC(=O)CO2)N1C(=O)c2ccccc2C1=O | 0.762% (inactive) |  |
| OCC(O)C1OCOC(C(O)CO)C1O (stereo unspecified) | 9.73% (inactive) |  |
| COc1ccc(N=C2C=CC(=O)O2)cc1 | -4.89% (inactive) |  |
| CSCCC(NC(=O)COc1ccccc1)C(=O)OCc1ccc(Cl)cc1 (stereo unspecified) | 1.9% (inactive) |  |
| COc1ccc(CNCCCn2cnc3c(OCc4ccccc4)ncnc32)cc1 | -11.6% (inactive) |  |
| O=C(NN=CC=Cc1ccccc1)C(O)C(O)C(=O)NN=CC=Cc1ccccc1 (stereo unspecified) | 4.29% (inactive) |  |
| Oc1ccccc1CN1CCN(C(c2ccccc2)c2ccccc2)CC1 | 7.27% (inactive) |  |
| Oc1cccc(/C=N/Nc2ccc(Cl)nn2)c1O |  | 2.82 µM (active) |

| SMILES | activity change, negative = inhibition | Potency |
| --- | --- | --- |
| CCOc1cccc(SCc2noc(C(=O)NC(C)C)c2C(=O)O)c1 | -8.82% (inactive) |  |
| COc1ccc(C(=O)Nc2cccc(NC(=O)c3ccc(OC)cc3OC)n2)c(OC)c1 | 10.8% (inactive) |  |
| CC(NC(=O)c1ccccc1)C(=O)Nc1ccccc1 (stereo unspecified) | 2.25% (inactive) |  |
| COc1ccc(C2NCCCC2c2ccccc2)cc1 (stereo unspecified) | 6.59% (inactive) |  |
| Cc1cccc(NC(=S)N2CCC(C(=O)c3ccc(F)cc3)CC2)c1 | -2.65% (inactive) |  |
| CN(c1ccc2nc3ccccc3c(=O)n2n1)C1CCCCC1 |  | 0.794 µM (active) |
| O=C(Nc1ncccc1O)c1ccc(S(=O)(=O)N2CCCCCC2)cc1 | 0.388% (inactive) |  |
| NC(=O)Nc1ccc(C(=O)OCC(=O)NC2CCCc3ccccc32)cc1 (stereo unspecified) | 2.72% (inactive) |  |
| NC(=S)NN=C1CCCC(C(F)(F)F)C1 (stereo unspecified) | -2.84% (inactive) |  |
| Cc1ccc(-c2cn3cc([N+](=O)[O-])ccc3n2)cc1 | -15% (inactive) |  |
| CCOc1ccc(/C=C(/C#N)c2nnc(N3CCOCC3)n2-c2ccccc2)cc1OC | -3.57% (inactive) |  |
| O=[N+]([O-])c1ccc(NS(=O)(=O)c2ccccc2)c(Cl)c1 | -0.654% (inactive) |  |
| COc1cc(CN2CCC(C(N)=O)CC2)ccc1OCc1ccccc1 | -0.173% (inactive) |  |
| COc1cc(C2c3cc4c(cc3C(O)C3COC(=O)C23)OCO4)cc(OC)c1OC (stereo unspecified) | -8.49% (inactive) |  |
| COc1cccc(/C=N/Nc2ccc(S(=O)(=O)Nc3ccccc3C(=O)O)cc2[N+](=O)[O-])c1O | 0.183% (inactive) |  |
| CC(C)=CCc1ccc(O)c(=O)cc1C(C)C | -14.1% (inactive) |  |
| CC(NC(=O)CCC(=O)N1CCN(S(=O)(=O)c2ccc(Cl)cc2)CC1)c1ccccc1 (stereo unspecified) | -7.34% (inactive) |  |
| CC1C(C)N(C(=O)CCl)c2ccccc2N1C(=O)CCl (stereo unspecified) | -9.43% (inactive) |  |
| COc1cc(SC)ccc1C(=O)NCCOc1ccccc1Cl | -1.79% (inactive) |  |

| SMILES | activity change, negative = inhibition | Potency |
| --- | --- | --- |
| Cc1onc(-c2c(F)cccc2Cl)c1C(=O)Nc1cccc(S(=O)(=O)N2CCCCC2)c1 | -0.171% (inactive) |  |
| C/C(=N\Nc1ccccc1)c1cccs1 | -0.263% (inactive) |  |
| O=C(NCCCn1ccnc1)c1cc(-c2ccccc2)on1 |  | 5.62 µM (active) |
| CC(C)Cn1cnc2c(SCc3ccc(Cl)cc3)nc(N)nc21 | 2.74% (inactive) |  |
| O=C(NCCCn1ccnc1)c1ccccc1F | 1.64% (inactive) |  |
| O=c1[nH]c2c(c(=O)n1-c1ccccc1)CCO2 | 3.17% (inactive) |  |
| COc1cccc(/C=N/Nc2ccc(Cl)nn2)c1 | 5.63% (inactive) |  |
| O=C(NN=Cc1ccccc1O)NN=Cc1ccccc1O | -13.6% (inactive) |  |
| O=C(Cc1ccc(S(=O)(=O)N2CCOCC2)s1)Nc1ccc(Br)c(C(F)(F)F)c1 | -17.8% (inactive) |  |
| O=S(=O)(Cc1ccc(Cl)cc1Cl)c1ccc(Cl)cc1 | -13.8% (inactive) |  |
| CCOc1ccccc1NC(=S)C(=C([O-])c1ccc2c(c1)OCCO2)[n+]1ccc(CC)cc1 | -8.87% (inactive) |  |
| O=c1c2ccccc2ncn1CCc1ccncc1 | -2.13% (inactive) |  |
| COc1cc(/C=N/N=C(\N)c2nonc2N)cc(OC)c1OC | 2.87% (inactive) |  |
| Nc1ncnc2c1cnn2C1CC(O)C(CO)O1 (stereo unspecified) | 1.67% (inactive) |  |
| COc1ccc(C(=O)Nc2nncs2)c(OC)c1 |  | 11.2 µM (active) |
| Cc1cc(C)c(C=NNc2nc3c([nH]2)c(=O)n(C)c(=O)n3C)c(C)c1 | 0.257% (inactive) |  |
| CC(C)(C)OC(=O)N1CCC(C(=O)Nc2cccc(C(=O)NCCc3ccccc3)c2)CC1 | 21% (inactive) |  |
| COC(=O)c1cc(OCC(=O)NC2CCCc3ccccc32)cc(C(=O)OC)c1 (stereo unspecified) | 1.62% (inactive) |  |
